{"source": "paper PMC8384837", "about": "“Expanding the binding specificity for RNA recognition by a PUF domain”", "assay_in_all_cases": "yeast three-hybrid, YBZ-1, SC-Leu-His + 0.5 mM 3-AT, 4 days", "conditions_in_all_cases": "tags: N-Gal4 AD-HA kept; label: inside an RPR1-promoter hybrid RNA with tandem MS2 sites; ssRNA", "key": {"[1]": {"target": "PUM1 PUF domain R1-RWS (Homo sapiens, UniProt Q14671 828-1176, S863R;R864W;Q867S)", "sequence (Q14671 828-1176 S863R/R864W/Q867S)": "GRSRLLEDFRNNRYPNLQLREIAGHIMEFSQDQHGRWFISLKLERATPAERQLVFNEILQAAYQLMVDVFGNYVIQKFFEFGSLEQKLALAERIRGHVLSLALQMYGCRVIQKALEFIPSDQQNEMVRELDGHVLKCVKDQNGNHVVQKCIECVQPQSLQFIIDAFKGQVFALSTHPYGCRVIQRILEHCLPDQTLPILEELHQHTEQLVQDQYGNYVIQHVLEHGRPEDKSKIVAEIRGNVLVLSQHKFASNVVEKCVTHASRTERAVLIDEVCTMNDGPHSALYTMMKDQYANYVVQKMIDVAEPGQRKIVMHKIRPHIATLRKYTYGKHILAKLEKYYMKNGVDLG", "in_short": "(§1)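 Pumilio-1 PUF domain libraries, randomized (NNK) at the three base-contacting residues of each repeat, were co-expressed with matching RNA elements from a centromeric plasmid in strain YBZ-1 (LexA–MS2 coat fusion, HIS3 reporter). Transformants were plated on SC-Leu (input) and SC-Leu-His + 0.5 mM 3-AT (selection) for four days, and repeat regions were PCR-amplified and Illumina-sequenced. The interaction score is the log2 change in variant frequency from input to selection, with pseudocount 1 where absent.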"}, "[2]": {"target": "PUM1 PUF domain R1-RGT (Homo sapiens, UniProt Q14671 828-1176, S863R;R864G;Q867T)", "sequence (Q14671 828-1176 S863R/R864G/Q867T)": "as the sequence (Q14671 828-1176 S863R/R864W/Q867S) above, with W37G, S40T counted along it", "in_short": "as §1"}, "[3]": {"target": "PUM1 PUF domain R5-RGG (Homo sapiens, UniProt Q14671 828-1176, C1007R;R1008G;Q1011G)", "in_short": "as §1"}, "[4]": {"target": "PUM1 PUF domain R5-LWA (Homo sapiens, UniProt Q14671 828-1176, C1007L;R1008W;Q1011A)", "sequence (Q14671 828-1176 C1007L/R1008W/Q1011A)": "as the sequence (Q14671 828-1176 S863R/R864W/Q867S) above, with R36S, W37R, S40Q, C180L, R181W, Q184A counted along it", "in_short": "as §1"}, "[5]": {"target": "PUM1 PUF domain R5-RRP (Homo sapiens, UniProt Q14671 828-1176, C1007R;Q1011P)", "sequence (Q14671 828-1176 C1007R/Q1011P)": "as the sequence (Q14671 828-1176 S863R/R864W/Q867S) above, with R36S, W37R, S40Q, C180R, Q184P counted along it", "in_short": "as §1"}, "[6]": {"target": "PUM1 PUF domain R1-MGR (Homo sapiens, UniProt Q14671 828-1176, S863M;R864G;Q867R)", "in_short": "as §1"}, "[7]": {"target": "PUM1 PUF domain R1-YWR (Homo sapiens, UniProt Q14671 828-1176, S863Y;R864W;Q867R)", "in_short": "as §1"}, "[8]": {"target": "PUM1 PUF domain R3-LSV (Homo sapiens, UniProt Q14671 828-1176, C935L;R936S;Q939V)", "in_short": "as §1"}, "[9]": {"target": "PUM1 PUF domain R3-LWN (Homo sapiens, UniProt Q14671 828-1176, C935L;R936W;Q939N)", "in_short": "as §1"}, "[10]": {"target": "PUM1 PUF domain R3-MRS (Homo sapiens, UniProt Q14671 828-1176, C935M;Q939S)", "in_short": "as §1"}, "[11]": {"target": "PUM1 PUF domain R3-RPG (Homo sapiens, UniProt Q14671 828-1176, C935R;R936P;Q939G)", "in_short": "as §1"}, "[12]": {"target": "T1, PUM1 PUF domain R6-VWA (Homo sapiens, UniProt Q14671 828-1176, N1043V;Y1044W;Q1047A)", "T1 sequence": "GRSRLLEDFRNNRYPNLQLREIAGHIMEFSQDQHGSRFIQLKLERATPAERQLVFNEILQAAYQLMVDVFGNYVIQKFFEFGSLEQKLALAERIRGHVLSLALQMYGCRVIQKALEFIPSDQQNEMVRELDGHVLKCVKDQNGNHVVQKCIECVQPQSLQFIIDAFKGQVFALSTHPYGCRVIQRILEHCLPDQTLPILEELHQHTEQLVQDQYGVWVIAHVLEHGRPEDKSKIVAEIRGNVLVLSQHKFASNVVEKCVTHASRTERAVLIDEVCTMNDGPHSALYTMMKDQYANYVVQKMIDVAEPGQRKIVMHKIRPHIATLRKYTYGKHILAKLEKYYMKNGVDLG", "in_short": "as §1"}, "[13]": {"target": "PUM1 PUF domain R4-GNR (Homo sapiens, UniProt Q14671 828-1176, N971G;H972N;Q975R)", "in_short": "as §1"}}}
{"sequence": "GGCUAGAACUAGUGGAUCCCCCGGCGCCCGGCGGCUCGAGCCCGGGUAAGUGUAAAUGGUCUGCAUGCCGCCGGGCGCCAUGCCUGCAGGUCGACUCUAGAAAACAUG", "values": [{"measurement": "binding signal", "setting": "[1]", "result": "1.65 log2 enrichment (interaction score)"}, {"measurement": "binding signal", "setting": "[2]", "result": "1.3 log2 enrichment (interaction score)"}]}
{"sequence": "GGCUAGAACUAGUGGAUCCCCCGGCGCCCGGCGGCUCGAGCCCGGGUAAGUGUUAAUAGUCUGCAUGCCGCCGGGCGCCAUGCCUGCAGGUCGACUCUAGAAAACAUG", "values": [{"measurement": "binding signal", "setting": "[3]", "result": "2.55 log2 enrichment (interaction score)"}, {"measurement": "binding signal", "setting": "[4]", "result": "3.28 log2 enrichment (interaction score)"}, {"measurement": "binding signal", "setting": "[5]", "result": "4.7 log2 enrichment (interaction score)"}]}
{"sequence": "GGCUAGAACUAGUGGAUCCCCCGGCGCCCGGCGGCUCGAGCCCGGGUAAGUGUAAAUUGUCUGCAUGCCGCCGGGCGCCAUGCCUGCAGGUCGACUCUAGAAAACAUG", "values": [{"measurement": "binding signal", "setting": "[1]", "result": "3.86 log2 enrichment (interaction score)"}, {"measurement": "binding signal", "setting": "[6]", "result": "2.75 log2 enrichment (interaction score)"}, {"measurement": "binding signal", "setting": "[2]", "result": "4.56 log2 enrichment (interaction score)"}, {"measurement": "binding signal", "setting": "[7]", "result": "4.46 log2 enrichment (interaction score)"}]}
{"sequence": "GGCUAGAACUAGUGGAUCCCCCGGCGCCCGGCGGCUCGAGCCCGGGUAAGUGUAAUUAGUCUGCAUGCCGCCGGGCGCCAUGCCUGCAGGUCGACUCUAGAAAACAUG", "values": [{"measurement": "binding signal", "setting": "[8]", "result": "2.26 log2 enrichment (interaction score)"}, {"measurement": "binding signal", "setting": "[9]", "result": "4 log2 enrichment (interaction score)"}, {"measurement": "binding signal", "setting": "[10]", "result": "2.96 log2 enrichment (interaction score)"}, {"measurement": "binding signal", "setting": "[11]", "result": "4.38 log2 enrichment (interaction score)"}]}
{"sequence": "GGCUAGAACUAGUGGAUCCCCCGGCGCCCGGCGGCUCGAGCCCGGGUAAGUGAAAAUAGUCUGCAUGCCGCCGGGCGCCAUGCCUGCAGGUCGACUCUAGAAAACAUG", "values": [{"measurement": "binding signal", "setting": "[12]", "result": "6 log2 enrichment (interaction score)"}]}
{"sequence": "GGCUAGAACUAGUGGAUCCCCCGGCGCCCGGCGGCUCGAGCCCGGGUAAGUGUAAAUCGUCUGCAUGCCGCCGGGCGCCAUGCCUGCAGGUCGACUCUAGAAAACAUG", "values": [{"measurement": "binding signal", "setting": "[1]", "result": "2.83 log2 enrichment (interaction score)"}, {"measurement": "binding signal", "setting": "[6]", "result": "1.49 log2 enrichment (interaction score)"}, {"measurement": "binding signal", "setting": "[2]", "result": "5.04 log2 enrichment (interaction score)"}, {"measurement": "binding signal", "setting": "[7]", "result": "4.68 log2 enrichment (interaction score)"}]}
{"sequence": "GGCUAGAACUAGUGGAUCCCCCGGCGCCCGGCGGCUCGAGCCCGGGUAAGUGUAUAUAGUCUGCAUGCCGCCGGGCGCCAUGCCUGCAGGUCGACUCUAGAAAACAUG", "values": [{"measurement": "binding signal", "setting": "[13]", "result": "3.44 log2 enrichment (interaction score)"}]}
